In the library only some 4.8% were active in any assay of this set; here they are far more common.
DAX1 inh-1 – DAX1 (NR0B1) inhibitors, primary screen, cell-based, HEK293, Gal4-DAX1, luciferase luminescence. Nuclear receptor subfamily 0 group B member 1 (Homo sapiens), P51843. HEK293 Gal4-DAX1 luciferase reporter. inhibition, % at 6.75 µM. actives 0.99% (n = 340,000);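 active means inhibition above the mean over all tested compounds plus 3 SD, cut at about 4.2% in these data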;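 further: 0% = DAX1-transfected cells with DMSO and 100% = empty-vector control cells with DMSO; inhibition shows as a rise in luminescence from relieved DAX1 repression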
Target sequence (P51843 207-470 limits assumed): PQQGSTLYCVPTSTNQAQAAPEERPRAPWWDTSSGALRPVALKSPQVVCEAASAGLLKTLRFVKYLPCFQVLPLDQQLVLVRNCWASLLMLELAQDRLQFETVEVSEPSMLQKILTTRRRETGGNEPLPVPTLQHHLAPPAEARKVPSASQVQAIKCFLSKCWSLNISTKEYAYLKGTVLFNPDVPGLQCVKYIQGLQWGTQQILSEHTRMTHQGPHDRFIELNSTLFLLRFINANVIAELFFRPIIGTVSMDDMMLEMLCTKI
SMARCA2 act – SMARCA2 (BRM) function activators, primary screen, cell-based, luminescence, high throughput; MG213 cells, MMTV-luciferase reporter, dexamethasone, overnight; activation, % at 9.1 µM; actives 1% (n = 370,000); AID 652017, 2013; in the data active means activation above about 7.8%;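 further: 0% = vehicle wells and 100% = reference activator wells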
hcDAF12 agonist – H. contortus DAF-12 nuclear receptor activators, primary screen, cell-based, luminescence, HEK293, lit1-tk-luc reporter. HEK293 hcDAF-12 lit1-tk-luc reporter; 0% DMSO, 100% Δ7-dafachronic acid. activation, % at 6.8 µM. actives 1.4% (n = 370,000). AID 652067, 2013;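 active means activation above the mean of all tested compounds plus 3 SD, cut at about 5.5% in these data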;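 further: 100% = response to 3 µM Δ7-dafachronic acid high control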
DAX1 inh-2 – DAX1 (NR0B1) inhibitors on StAR promoter, primary screen, cell-based, luminescence, SF-1 (NR5A1), full-length DAX-1. AID 652010, 2013. HEK293T StAR-luciferase reporter, SF-1/DAX-1 repression relief. actives 1.1% (n = 370,000). inhibition, % at 6.8 µM;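 active means inhibition above the mean over all tested compounds plus 3 SD, cut at about 3.6% in these data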;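 further: 0% = DAX-1 cells with DMSO and 100% = cells lacking DAX-1 with DMSO; higher inhibition means more luminescence from relief of DAX-1 repression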
hgDAF12 agonist – H. glycines DAF-12 receptor agonists, primary screen, cell-based, luminescence, HEK293, GAL4 fusion, UAS-luciferase; AID 687014, 2013; activation, % at 6.8 µM; HEK293 GAL4-hgDAF12 UAS-luciferase reporter, agonist luminescence; normalized to butyrate control; Nuclear hormone receptor DAF-12 (Heterodera glycines), GAL4 fusion; actives 1.8% (n = 370,000);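 active means activation above a cutoff set at the mean of all screened compounds plus 3 SD, cut at about 10% in these data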;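 further: 0% = DMSO wells and 100% = sodium butyrate wells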
ssDAF-12 act – S. stercoralis DAF-12 nuclear receptor activators, primary screen, cell-based, luminescence, HEK293, GRIP1 co-expression, lit1-tk-luc | Nuclear hormone receptor DAF-12 (Strongyloides stercoralis) | HEK293 ssDAF-12/GRIP1 lit1-tk-luc reporter; % of 3 µM dafachronic acid response | activation, % at 6.8 µM | actives 1% (n = 370,000);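 active means activation above the mean over all tested compounds plus 3 SD, cut at about 0.9% in these data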;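 further: 0% = DMSO-only wells and 100% = 3 µM delta7-dafachronic acid wells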
hgDAF12 ag – H. glycines DAF-12 receptor agonists, confirmation, cell-based, luminescence, HEK293, GAL4-LBD fusion. HEK293 GAL4-hgDAF12 luciferase reporter, agonist mode; percent of butyrate response. actives 80% (n = 3,300). activation, % at 6.8 µM. AID 743050, 2013. shares compounds with hgDAF12 agonist;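 active means mean activation over triplicate wells above the hit cutoff derived from the earlier primary screen, cut at about 11% in these data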;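 further: 0% = DMSO low control and 100% = 2 mM sodium butyrate high control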
LXR ag 2 – LXR agonists, Gal4 luciferase reporter, confirmation, counter-screen for hgDAF-12 agonist project, cell-based, luminescence, HEK293, H. glycines campaign. 24 h. 3,300 tested, under 10 active. shares compounds with hgDAF12 agonist. activation, % at 6.8 µM;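 active means mean activation of the triplicate above a set limit carried over from the primary screen, none filed active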
Target sequence (P55055 whole entry, looked up, the tested form may be a part): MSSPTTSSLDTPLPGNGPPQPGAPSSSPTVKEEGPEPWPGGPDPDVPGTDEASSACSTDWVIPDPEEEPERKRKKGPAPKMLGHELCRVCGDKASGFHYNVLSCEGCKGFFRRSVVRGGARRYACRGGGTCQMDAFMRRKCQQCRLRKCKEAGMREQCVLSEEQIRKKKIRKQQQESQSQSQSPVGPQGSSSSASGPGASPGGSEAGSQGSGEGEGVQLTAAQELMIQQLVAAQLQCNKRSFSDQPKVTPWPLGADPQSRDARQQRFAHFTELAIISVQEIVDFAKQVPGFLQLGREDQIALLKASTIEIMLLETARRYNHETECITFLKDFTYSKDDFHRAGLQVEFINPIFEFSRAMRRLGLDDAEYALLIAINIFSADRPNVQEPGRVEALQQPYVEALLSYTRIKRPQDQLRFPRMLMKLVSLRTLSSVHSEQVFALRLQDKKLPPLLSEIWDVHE
The depositor's hits bear a star; x = not tested or not shown.

SMILES	DAX1 inh-1	SMARCA2 act	hcDAF12 agonist	DAX1 inh-2	hgDAF12 agonist	ssDAF-12 act	hgDAF12 ag	LXR ag 2
O=C(/C=C/Nc1ccc(Oc2ccccc2)cc1)c1ccco1	0.6	2.8	4.3	3.8*	13.3*	0.7	23.4*	0.9
COc1ccc(NCc2cc3cc(OC)ccc3[nH]c2=O)cc1	-0.2	2.8	1.3	0.3	0.1	-1.1	x	x
CC(Sc1nnc(-c2ccco2)n1N)C(=O)NCC1CCCO1 (stereo not given)	0.2	-1.2	-1.1	-0.6	1.2	-0.7	x	x
COc1cc(NC(=O)Cc2ccc(S(=O)(=O)N3CCOCC3)s2)c(OC)cc1Cl	-0.8	-4.0	0.3	-1.6	0.8	-0.7	x	x
CCOc1ccc(C(=O)OCC(=O)c2c(N)n(C)c(=O)n(C)c2=O)cc1OCC	0.2	-2.3	-1.2	0.2	0.8	-1.3	x	x
C[C@@H]1CN([C@H](C)CO)C(=O)CCCn2cc(nn2)CO[C@H]1CN(C)S(=O)(=O)c1ccc(-n2cccn2)cc1	-0.6	-0.4	0.9	-0.1	-0.6	-1.3	x	x
O=C1/C(=C/c2ccccc2)CCCc2ccccc21	-0.2	1.0	3.1	0.6	13.6*	0.3	11.0*	0.4
CS/C(N)=N/N=C/c1c(O)ccc2ccccc12	0.4	1.6	4.6	2.0	19.2*	1.0*	13.1*	0.3
O=C1CCCC(O)=C1N=Nc1ccc2c(c1)OCO2	2.7	7.7	5.9*	0.2	14.5*	-0.9	9.0	0.6
CC(C)N1CCC(=NNC(=O)c2ccccc2[N+](=O)[O-])CC1	0.5	-0.8	-0.8	0.4	0.0	-0.7	x	x
CC(Oc1cc2oc(=O)cc(-c3ccccc3)c2cc1Cl)C(=O)NCC1CCC(C(=O)O)CC1 (stereo not given)	2.9	0.1	-0.8	0.0	0.8	-1.7	x	x
Cc1ccc(N)c(C(O)(C(F)(F)F)C(F)(F)F)c1	0.7	-1.6	2.0	-0.8	2.8	-1.5	x	x
O=C(Nc1ccccc1)Nc1ccccc1Br	0.6	3.6	5.2	4.1*	19.3*	-0.1	7.2	0.4
c1ccc(-n2nnc3ccccc32)nc1	0.1	2.7	1.2	0.4	5.0	-0.9	x	x
Cn1c(CNc2nc3ccccc3n2CCN2CCCCC2)nc2ccccc21	1.7	-3.7	-1.5	-0.1	-1.8	-1.3	x	x
CCc1ccccc1NC(=S)/N=C(\N)Nc1nc(C)c2cc(C)ccc2n1	-0.2	3.8	-1.9	0.5	0.1	-0.7	x	x
CC1=CC(C)(C)N(S(=O)(=O)c2ccc(C)cc2)c2ccccc21	-1.3	-4.0	-1.5	-2.1	-4.4	-1.5	x	x
CCCc1nnc(SCC(=O)N2CCCCC2C)n1CC1CCCO1 (stereo not given)	-0.1	-0.8	-2.1	-0.3	1.2	-1.2	x	x
COc1cccc(C2c3cc4c(cc3OC(N3CCCC3)C2C)OCO4)c1O (stereo not given)	2.9	-0.2	-1.0	-1.7	8.6	-1.0	x	x
Nc1[nH]nc2nc3ccccc3cc12	0.7	2.2	2.9	1.1	2.9	-1.0	x	x
COc1ccc(-c2noc(C3CCCN(C(=O)NC4CCC(C)CC4)C3)n2)cc1 (stereo not given)	x	0.8	0.1	3.6	14.2*	-0.9	2.3	0.3
NC(=O)C1CCN(c2nc(-c3ccc4c(c3)OCCCO4)cs2)CC1	x	x	2.1	x	16.9*	0.2	18.1*	0.7
O=C(Nc1ccn(Cc2ccccc2)n1)c1ccc2c(c1)OCO2	2.5	1.4	0.5	0.8	15.7*	-1.6	9.1	0.4
O=C(Nc1ccc(Cl)cc1)c1ccc2c(c1)OCO2	2.8	0.7	5.6*	2.8	13.3*	-0.1	20.1*	1.1
COc1cccc(C(=O)N2CCN(C(=O)Cc3ccccc3)CC2)c1	1.4	3.8	-0.7	-0.7	-3.5	-1.0	x	x
SMILES	DAX1 inh-1	SMARCA2 act	hcDAF12 agonist	DAX1 inh-2	hgDAF12 agonist	ssDAF-12 act	hgDAF12 ag	LXR ag 2
CC(C)(C)C(=O)c1cnc(Nc2ccccc2Cl)s1	4.0	5.2	4.0	2.4	13.4*	0.5	15.8*	0.8
CC(=O)COc1ccc2cc(-c3ccccc3)c(=O)oc2c1	3.5	6.3	6.2*	1.9	17.1*	0.2	17.0*	0.8
Cc1ccc(-c2nn(-c3ccccc3)cc2C=O)o1	0.8	1.7	3.2	3.6	13.4*	0.0	10.1	0.5
CCCc1nc2ccc(C)cn2c1Cc1ccc(C)cc1	x	-0.2	4.5	1.3	13.8*	-0.2	9.3	0.5
CCN(CC)C(=O)C1=C(C)N(CCC2=CCCCC2)C(=O)C(CC(=O)NCCc2ccccn2)C1 (stereo not given)	2.7	-0.2	1.0	1.3	1.4	-1.6	x	x
CC1=NN(C(=O)c2ccc(C)o2)C(O)(c2ccccc2)C1 (stereo not given)	2.0	3.0	3.9	3.9*	16.6*	-0.3	-0.8	0.0
CCCCC(=O)N1CCCC(c2nc(-c3cccc(OC)c3)no2)C1 (stereo not given)	1.6	2.3	0.9	1.5	14.9*	-1.4	5.6	0.3
Cc1cc2nc(-c3ccc(C#N)cc3)c(Cc3cccc(F)c3)n2c(C)c1Br	x	-2.0	2.6	-0.2	2.1	-1.6	x	x
O=C(CNC(=O)c1ccc(-c2ccccc2)cc1)OCc1ccc(Br)cc1	-0.5	5.5	1.6	0.3	13.3*	-0.4	6.5	0.2
O=C(N/C=C/c1ccccc1)c1ccccc1	1.8	5.5	4.4	3.0	15.0*	0.7	15.8*	0.9
O=C(NCC1CCCO1)c1cc(-c2ccc(F)cc2)no1 (stereo not given)	2.2	0.4	4.0	2.1	18.4*	0.4	19.1*	0.1
Cc1ccccc1C=O	1.3	0.2	0.0	0.2	2.0	-1.5	x	x
Cc1ccc(OCC(=O)NCC(=O)n2nc(C)cc2C)cc1	0.1	-5.6	-2.0	0.0	0.1	-0.9	x	x
COc1ccc(-c2nc3cc([N+](=O)[O-])ccc3o2)cc1	6.2*	3.1	2.4	2.2	13.9*	-0.4	16.6*	0.8
Cc1ccccc1NC(=O)c1sc(Cl)nc1C	-0.6	-0.2	-1.8	-0.1	-0.4	-1.6	x	x
CCS(=O)(=O)N1Cc2ccccc2CC1C(=O)Nc1cccc(OC)c1 (stereo not given)	0.8	4.6	2.6	-0.2	13.6*	0.1	4.5	0.0
